Screening data deposited in PubChem by NMMLSC.
Rab7 wt GTP bind = modulators of GTP binding to Rab7, primary screen, biochemical, wildtype, multiplex bead flow cytometry | Rab7 GTPase wild type (dog), Bodipy-FL-GTP binding | GST-Rab7 beads, fluorescent GTP binding; actives lie on both sides; untreated = 100%, excess cold GTP = 0% | GTP binding activity (percent of control), % at 10 µM | actives 0.055% (n = 190,000);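 active = fluorescent GTP binding to Rab7 beads changed by at least 20 points from the 100% baseline, either direction, mostly lower; inconclusive = compound itself probably fluorescent, or too few beads counted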;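 note: median green fluorescence of bound Bodipy-FL-GTP per Rab7 bead population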
HRas wt GTP bind = modulators of GTP binding to HRas wildtype, primary screen, biochemical, bead-based flow cytometry, multiplex | GTPase HRas (Homo sapiens), P01112 | GST-Ras wt beads, Bodipy-FL-GTP binding; actives lie on both sides | GTP binding activity, % at 10 µM | actives 0.14% (n = 190,000) | AID 759, 2007;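 active = GTP binding activity at least 20% away from the 100% baseline, either lowered as inhibitor or raised as activator; inconclusive = flagged as likely green fluorescent, judged across all proteins in the well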;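 note: 0% = unlabeled GTP competition control and 100% = no-compound control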
Target sequence (P01112 whole entry, looked up): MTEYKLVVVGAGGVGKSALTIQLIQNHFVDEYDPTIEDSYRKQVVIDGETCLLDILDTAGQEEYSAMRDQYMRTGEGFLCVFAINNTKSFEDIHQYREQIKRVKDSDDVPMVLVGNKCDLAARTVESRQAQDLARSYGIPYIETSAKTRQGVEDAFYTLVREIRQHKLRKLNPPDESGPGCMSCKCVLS
Rab2 wt GTP = modulators of GTP binding to Rab2A wildtype, primary screen, biochemical, dog, bead-based flow cytometry, multiplex. Ras-related protein Rab-2A (Canis lupus familiaris), P61105. GST-Rab2 wt beads, Bodipy-GTP binding. GTP binding activity, % at 10 µM. actives 0.19% (n = 190,000);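 active = GTP binding activity at least 20 points away from 100%, either lowered or raised; inconclusive = signal likely due to the compound's own green fluorescence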;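 note: 0% = beads with excess unlabeled GTP and 100% = no-compound control corrected for plate trend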
Cdc42 wt GTP = modulators of GTP binding to wildtype Cdc42, primary screen, biochemical, multiplex bead flow cytometry, Bodipy-GTP; Cell division control protein 42 homolog (Homo sapiens), P60953; percent activity (GTP binding), % at 10 µM; actives 0.2% (n = 190,000); GST-Cdc42 beads; actives lie on both sides;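 active = percent activity GTP binding at least 20 points away from the 100% baseline, either down as inhibitor or up as activator; inconclusive = compound flagged as likely green fluorescent from well-wide comparison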;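 note: median bead fluorescence of bound Bodipy-FL-GTP at 100 nM; 0% = excess unlabeled GTP control and 100% = no compound control; below 100% means less GTP binding so inhibitor and above means activator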
Target sequence (P60953 whole entry, looked up): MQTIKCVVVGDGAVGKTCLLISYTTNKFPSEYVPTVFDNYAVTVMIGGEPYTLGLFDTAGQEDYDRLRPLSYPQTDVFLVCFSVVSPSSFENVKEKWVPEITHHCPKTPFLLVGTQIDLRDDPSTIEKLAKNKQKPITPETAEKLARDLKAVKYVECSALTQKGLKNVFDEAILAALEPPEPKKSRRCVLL
Rac1 mut GTP = GTP binding modulators of activated mutant Rac1, primary screen, biochemical, bead-based flow cytometry, multiplex, fluorescent GTP; Ras-related C3 botulinum toxin substrate 1 (Homo sapiens), P63000; percent activity (GTP binding), % at 10 µM; actives 0.11% (n = 190,000); AID 764, 2007; GST-Rac1 activated beads; actives lie on both sides; 100% means binding = to untreated wells;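 active = GTP binding at least 20 percentage points away from the 100% baseline, in either direction, so actives lie on both sides; inconclusive = Compound likely fluorescent itself, or too few beads counted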
Rac1 wt modul = wildtype Rac1 GTP binding modulators, primary screen, biochemical, GST-Rac1 beads, flow cytometry, multiplex | Ras-related C3 botulinum toxin substrate 1 (Homo sapiens), P63000 | fluorescent GTP binding; actives lie on both sides; 0 = cold GTP competed, 100 = untreated | GTP binding activity (% of control), % at 10 µM | actives 0.27% (n = 190,000) | AID 757, 2007;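 active = GTP binding activity at least 20 points away from the 100% control level, either lower or higher; inconclusive = compound flagged as likely green fluorescent, judged across all proteins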
Numbers without * were called inactive; u = inconclusive; [ ] = another dose, or the depositor's remark. This is a sample that favours compounds with a hit; in the whole collection about 0.4% have one here.

SMILES	Rab7 wt GTP bind	HRas wt GTP bind	Rab2 wt GTP	Cdc42 wt GTP	Rac1 mut GTP	Rac1 wt modul
O=C(Nc1ccc2nc(-c3cccs3)[nH]c2c1)c1cccs1	94.0	75.0*	77.0*	75.0*	86.0	76.0*
O=C(CCN1CCCC1Cc1ccccc1)c1ccc2c(c1)OCCO2 (stereo unspecified)	90.0	85.0	84.0	76.0*	83.0	84.0
CCOc1ccc(C(CC(=O)O)NC(=O)c2sc3ccccc3c2Cl)cc1 (stereo unspecified)	97.0	96.0	94.0	94.0	94.0	95.0
O=C/C(=C\Nc1ccc(C(=O)N2CCOCC2)cc1)c1nc2ccccc2o1	96.0	95.0	96.0	99.0	100.0	99.0
CN(C[C@H](Cc1ccccc1)N(C[C@H](c1ccccc1)N(CCc1ccccc1)N=O)N=O)N=O	97.0	94.0	95.0	94.0	95.0	94.0
O=S(=O)(Cc1ccccc1)N1CCc2ccccc21	98.0	95.0	37.0*	94.0	96.0	102.0
Cc1ccn2c(NCc3ccc4c(c3)OCO4)c(-c3ccc(O)cc3)nc2c1	82.0	91.0	100.0	145.0*[activator]	112.0	135.0*[activator]
COc1ccc(-c2nnc(SCC(=O)c3cccs3)o2)cc1	59.0*	42.0*	60.0*	54.0*	62.0*	58.0*
Cc1cccc(CSc2ncccc2C(=O)O)c1	120.0*[activator]	129.0*[activator]	132.0*[activator]	149.0*[activator]	134.0*[activator]	161.0*[activator]
COCCNC(=O)c1cc2oc3ccccc3c2n1C	97.0	99.0	100.0	101.0	97.0	101.0
O=C(c1ccccc1SCc1ccccc1)N1CCOCC1	107.0	98.0	100.0	98.0	98.0	103.0
O=C(CNCc1cccs1)Nc1ccc(N2CCCCCC2)cc1	93.0	94.0	96.0	98.0	96.0	95.0
COc1ccc(C(=O)Nc2cc(Cl)ccc2OC(=O)c2ccc(OC)cc2)cc1	97.0	98.0	96.0	96.0	96.0	96.0
Cc1cc(C)c(C#N)c(SCc2ccccc2)n1	96.0	99.0	101.0	100.0	98.0	104.0
CCN(CC)S(=O)(=O)c1ccc2c(c1)c(=O)c(C(=O)N1CCc3ccccc3C1)cn2C	116.0	119.0	118.0	115.0	109.0	132.0*[activator]
Cc1ccc(Nc2n[nH]c(C)c2[N+](=O)[O-])c(C)c1	u	154.0*[activator]	192.0*[activator]	116.0	u	111.0
O=c1[nH]c(N/N=C/c2ccc(O)cc2)nc2ccccc12	91.0	76.0*	77.0*	83.0	89.0	77.0*
O=[N+]([O-])c1ccccc1/C=C/C=N/n1c(-c2ccco2)n[nH]c1=S	84.0	80.0	82.0	76.0*	75.0*	77.0*
CCOc1ccccc1NC(=O)CSc1ccc2nnc(-c3cccnc3)n2n1	83.0	69.0*	64.0*	65.0*	76.0*	58.0*
CCOC(=O)c1cnc2nc(C)nn2c1N	100.0	97.0	99.0	92.0	95.0	95.0
CS(=O)(=O)N(CC(=O)N1CCN(c2ccccc2)CC1)c1ccc(Cl)c(C(F)(F)F)c1	101.0	99.0	99.0	99.0	100.0	100.0
Cc1nc(NCc2ccccn2)c2ccccc2n1	93.0	99.0	97.0	97.0	98.0	100.0
Cc1ccc(NC(=S)NNC(=O)c2cn(C)nc2C)cc1	107.0	113.0	114.0	118.0	108.0	134.0*[activator]
COc1cc(C(=O)Nc2cccc3ncccc23)cc(OC)c1OC	102.0	99.0	102.0	100.0	96.0	103.0
O=C(O)c1cc(-c2ccc(/C=C3/SC(=S)N(Cc4ccccc4)C3=O)o2)ccc1Cl	89.0	80.0	78.0*	76.0*	77.0*	74.0*
SMILES	Rab7 wt GTP bind	HRas wt GTP bind	Rab2 wt GTP	Cdc42 wt GTP	Rac1 mut GTP	Rac1 wt modul
COc1ccc(NC(=O)COC(=O)c2ccc(OCc3c(C)noc3C)cc2)cc1OC	101.0	101.0	100.0	102.0	98.0	103.0
N#Cc1ccc2ccn(CC(=O)N3CCCc4ccccc43)c2c1	110.0	109.0	109.0	109.0	106.0	129.0*[activator]
CCc1ccc(CN(C)C(=O)CCc2nnc(COc3ccccc3)o2)cc1	97.0	95.0	94.0	93.0	93.0	97.0
COc1ccc(C(=O)Nc2cc(Cl)ccc2C(=O)O)cc1	85.0	83.0	83.0	78.0*	77.0*	81.0
CN=CC1=C(O)C(C(=O)OC)C(C)(C)CC1=O (stereo unspecified)	100.0	91.0	96.0	91.0	92.0	91.0
O=[N+]([O-])c1ccc(/C=N/N=C/c2ccc([N+](=O)[O-])o2)o1	91.0	91.0	91.0	92.0	90.0	95.0
O=C(O)c1ccccc1Sc1ncnc2sc3c(c12)CCC3	107.0	121.0*[activator]	124.0*[activator]	129.0*[activator]	123.0*[activator]	123.0*[activator]
CC(=O)c1ccc(OCC(O)CN2CCN(CCO)CC2)cc1 (stereo unspecified)	102.0	102.0	101.0	98.0	98.0	101.0
Cc1cc(C)n2nc(SCCOc3ccccc3F)nc2n1	92.0	71.0*	71.0*	66.0*	84.0	74.0*
O=C(CSc1nnc(-c2cccs2)o1)c1cccs1	97.0	98.0	96.0	97.0	95.0	96.0
Cc1ccc(/C=N/NC(=O)c2cc(C3CC3)nc3ccccc23)o1	99.0	97.0	97.0	98.0	97.0	97.0
O=C(O)c1ccc(NS(=O)(=O)c2ccc3c(c2)C(=O)c2ccccc2C3=O)cc1	88.0	83.0	81.0	80.0	83.0	72.0*
O=C(NCCc1ccc(Cl)cc1)C1CCC(CNc2nc(=S)[nH]c3ccccc23)CC1 (stereo unspecified)	99.0	89.0	88.0	81.0	92.0	85.0
CC(=O)N1/C(=C/c2ccc(N(C)C)cc2)C(=O)c2ccccc21	94.0	96.0	95.0	92.0	93.0	95.0
COC(=O)c1c(N2C(=O)[C@H]3[C@@H](C2=O)[C@]2(C(=O)Nc4c2ccc(C)c4C)N2CCC[C@@H]32)sc(C)c1C	131.0*[activator]	123.0*[activator]	129.0*[activator]	110.0	114.0	124.0*[activator]
COc1cc(/C=C(/C#N)c2nc3ccccc3[nH]2)ccc1OCc1ccc(C(=O)O)o1	94.0	78.0*	77.0*	78.0*	87.0	85.0
CCOC(=O)c1cnc2c(C#N)cnn2c1N	88.0	72.0*	73.0*	77.0*	86.0	73.0*
